# Results from paper PMC6792352, “Limited Chemical Structural Diversity Found to Modulate Thyroid Hormone Receptor in the Tox21 Chemical Library” (Environmental Health Perspectives, 2019).
# Counter-ions that a name gives are not always drawn. Like-named read-outs stand apart in the source and are kept apart here.
# Test system: thyroid hormone receptor (endogenous TRα and TRβ)
# Set-up: species or system GH3-TRE-Luc (rat pituitary); GH3-TRE-Luc luciferase reporter, antagonist mode against 1 nM T3, loss of signal, qHTS
# Conditions: read-out: Average AC50 (uM) GH3-TRE-Antag
# [1] = antagonist mode, 1 nM T3, no GH3 cytotoxicity hit, 24 h
# [2] = antagonist mode, 1 nM T3, no GH3 cytotoxicity hit
smiles,measurement,setting,value
"Oc1cc(Cl)c(Cl)cc1Cl [2,4,5-Trichlorophenol]",AC50,[1],> 50 µM
"Oc1cc(Cl)c(Cl)cc1Cl [2,4,5-Trichlorophenol sodium salt]",AC50,[1],77.4 µM
c1ccc2c(c1)sc1ccccc12 [Dibenzothiophene],AC50,[2],33.4 µM
CNC(=O)Oc1ccccc1C(=O)Nc1ccccc1 [Anilamate],AC50,[2],> 50 µM
Nc1ccc(N=Nc2ccc(-c3ccc(N=Nc4c(S(=O)(=O)O)cc5cc(S(=O)(=O)O)c(N=Nc6ccccc6)c(O)c5c4N)cc3)cc2)c(N)c1 [C.I. Direct Black 38],AC50,[2],14 µM
CCCSP(=S)(OCC)Oc1ccc(Cl)cc1Cl (stereo not shown) [Prothiofos],AC50,[2],86.7 µM
O=[N+]([O-])c1ccc(Oc2ccc(C(F)(F)F)cc2[N+](=O)[O-])cc1 [Fluorodifen],AC50,[2],> 90 µM
CC[C@@H](O)C(C[C@@H](C)N(C)C)(c1ccccc1)c1ccccc1 [(+)-alpha-Methadol hydrochloride],AC50,[2],55.7 µM
CCOc1ccc2c3c1O[C@H]1[C@@H](O)C=C[C@H]4[C@@H](C2)N(C)CC[C@@]341 [Ethylmorphine],AC50,[2],44.9 µM
C[C@]12CCC(=O)C[C@@H]1CC[C@@H]1[C@@H]2CC[C@@]2(C)[C@H]1CC[C@]2(C)O [Mestanolone],AC50,[2],10.8 µM
C[C@]12CC[C@H](O)C[C@H]1CC[C@@H]1[C@@H]2CC[C@]2(C)[C@@H](c3ccc(=O)oc3)C[C@H]3O[C@]132 [Bufogenin],AC50,[2],39.2 µM
Cl[Si](Cl)(c1ccccc1)c1ccccc1 [Dichlorodiphenylsilane],AC50,"24 h, antagonist",76.3 µM
CN1C(=S)CN=C(c2ccccc2)c2cc(Cl)ccc21 [Sulazepam],AC50,"24 h, antagonist",43.6 µM
